Only some compounds are listed: those with a hit (about 3.4% of all), similar ones and a draw of the others.
FBW7 activator = FBW7 E3 ligase activators, primary screen, biochemical, AlphaScreen, human; F-box/WD repeat-containing protein 7 (Homo sapiens), Q969H0; AlphaScreen FBW7–phospho-cyclin E peptide binding, activator screen; normalized activity (activation), % at 26.1 µM; 650,000 compounds, 0.13% hits; AID 1259310, 2017; in the data active means normalized activity above about 1.9%;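 further: purified mutant Fbw7 with reduced substrate affinity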
GPR151 ag = activators of human GPR151, primary screen, cell-based, PathHunter beta-arrestin, luminescence; 650,000 compounds, 1% hits; PathHunter beta-arrestin GPR151 cells; AID 1508602, 2020; activation, % at 11.2 µM; in the data active means activation above about 4.9%;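 further: 0% = median of compound wells and 100% = cells with positive control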
TEAD-YAP block = TEAD-YAP interaction inhibition, primary screen, TEAD-YAP interaction inhibitor project, luminescence, HEK-TIYL cells. TEAD-Gal4/YAP UAS-luciferase luminescence. inhibition, % at 9.12 µM. 640,000 compounds, 1.4% hits. AID 1259422, 2018; in the data active means inhibition above about 32%;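 further: 0% = median of test compound wells and 100% = reference inhibitor wells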
MITF inh = MITF inhibitors, primary screen, biochemical, AlphaScreen, human; inhibition, % at 2.6 µM; Microphthalmia-associated transcription factor (Homo sapiens), O75030; AlphaScreen MITF homodimerization, bead proximity signal; AID 1259374, 2018; 650,000 compounds, 0.91% hits; in the data active means inhibition above about 50%;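 further: 0% = vehicle wells with protein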
GPR151 conf act = GPR151 activators, triplicate retest, confirmation, cell-based, PathHunter beta-arrestin, luminescence | 6,700 tested, under 10 active | activation, % at 11.2 µM | AID 1508609, 2020 | GPR151 PathHunter beta-arrestin cells, 90 min; % of EA-reagent control over plate median | shares compounds with GPR151 ag;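 active means mean percent activation across replicates above the confirmation screen cutoff of 4.91%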
GPR119 ag = GPR119 activators in beta-arrestin cells, counter-screen for GPR151 activator project, cell-based, PathHunter beta-arrestin, luminescence, triplicate | shares compounds with GPR151 ag | 90 min; 0 = compound-well median, 100 = enzyme-acceptor control | activation, % at 11.2 µM | 6,700 compounds, 0.3% hits | AID 1508611, 2020;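 active means mean percent activation in the counterscreen above 29.09%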;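 further: counterscreen on off-target GPR119 to flag nonselective hits from the GPR151 activator screen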
Starred values were filed as active, the others as inactive; nt = no result given; ! = repeats disagree.

SMILES	FBW7 activator	GPR151 ag	TEAD-YAP block	MITF inh	GPR151 conf act	GPR119 ag
COc1ccc(OC)c(/C=N/Nc2nncc(=O)[nH]2)c1	0	1	2	-2	nt	nt
COC(=O)C1=CN(C2CC2)C=C(C(=O)OC)C1c1cccc(O)c1	0	2	10	-17	nt	nt
CCn1c(SCC(=O)c2ccccc2)nc2c(c1=O)SC(C)C2 (centres undefined)	0	5.3*	10	7	0	5
CCOC(=O)c1ccc2ncc(C(=O)OCC)c(Nc3cccc(C(F)(F)F)c3)c2c1	0	0	8	12	nt	nt
COc1ccc(C)cc1NC(=O)c1sc2nc(C)nc(N3CCN(c4ccccn4)CC3)c2c1C	0	0	6	13	nt	nt
N#CC1=C(N)OC(N)=C(C#N)C1c1cccc(C(F)(F)F)c1	0	0	3	2	nt	nt
CC1=C(C(=O)OCc2ccccc2)C(c2ccccc2[N+](=O)[O-])N2C(=O)CCSC2=N1 (centres undefined)	0	0	0	12	nt	nt
CCn1c(COc2cccc(C)c2)nnc1SCC(=O)Nc1cccc(C(=O)O)c1	0	6.3*	0	4	0	3
CC1CCN(S(=O)(=O)c2ccc(Oc3ccc(S(=O)(=O)N4CCC(C)CC4)cc3)cc2)CC1	0	-2	-4	0	nt	nt
COc1ccc(C2Nc3ccccc3NC3=C2C(=O)NC3)cc1 (centres undefined)	0	-2	-61	9	nt	nt
COC(=O)c1c(NC(=O)c2ccc3c(c2)OCO3)sc(C(=O)N2CCCCC2)c1C	0	7.5*	0	3	1	8
Cc1ccccc1C(=O)c1coc2ccc(Cl)cc2c1=O	0	-1	-3	1	nt	nt
CC(=O)N1CCc2cc(Br)cc(S(=O)(=O)N3CCC(O)(c4cccc(C(F)(F)F)c4)CC3)c21	0	4.9*	2	-2	-1	11
Cn1nccc1Nc1cc(NCCc2ccc(O)cc2)ncn1	0	2	4	10	nt	nt
COCCN1CCCc2ccc(NS(=O)(=O)c3ccc(C)c(C)c3)cc21	0	-1	7	-6	nt	nt
O=C(NCCCn1ccnc1)c1cc2nc(-c3cccs3)cc(C(F)(F)F)n2n1	0	7.3*	2	11	0	12
Cc1ccc(N(C(=O)Cc2nc(N)n[nH]2)C2(C(=O)Nc3ccccc3C)CCCCC2)cc1	0	3	4	10	nt	nt
CC(=O)NC1=NC(=O)/C(=C/c2ccc(-c3ccc(Cl)cc3)o2)S1	0	0	-12	-2	nt	nt
CCOCCCNCc1ccccc1F	0	5.2*	-4	38	0	3
CC1CCc2nc(NC(=O)c3cc(Cl)sc3Cl)sc2C1 (centres undefined)	0	-1	-45	2	nt	nt
O=C(Nc1ccc(N2CCOCC2)cc1)c1ccnc(-c2ccc(C(=O)NC3CC3)cc2)c1	0	1	6	7	nt	nt
Nc1c(C(=O)NCc2ccccc2)nnn1Cc1cccc(F)c1	1	-1	3	25	nt	nt
C=C(C)CCC(C)N1CCC(Oc2cccc(C(=O)NCCOC)c2)CC1 (centres undefined)	0	-1	3	4	nt	nt
O=C(O)c1ccc(NS(=O)(=O)c2cc(C(=O)O)ccc2Br)cc1	0	5.6*	-2	-8	0	-4
O=C(Cc1cccc2c(S(=O)O)cccc12)NC(c1ccccc1)c1ccccc1	0	6.8*	-20	0	-1	-12
SMILES	FBW7 activator	GPR151 ag	TEAD-YAP block	MITF inh	GPR151 conf act	GPR119 ag
O=C(Nc1nccs1)c1cc(Br)c(Br)s1	0	-1	-56	9	nt	nt
Cc1nc(C)c(-c2csc(Nc3ccc(F)cc3)n2)s1	0	-1	-43	8	nt	nt
NNC(=O)c1cc(-c2ccc(F)cc2)nc2ccccc12	0	6.1*	2	5	1	16
CCOc1ccc(NC(=O)CC2Sc3ccc(C(F)(F)F)cc3NC2=O)c([N+](=O)[O-])c1 (centres undefined)	0	5.0*	-2	9	0	8
O=C1NCC2=C1C(c1ccc(Br)cc1)Nc1ccccc1N2 (centres undefined)	0	5.5*	5	8	0	11
CCN(C(=O)c1cc2c(=O)n3ccccc3nc2n1C)c1cccc(C)c1	0	0	5	10	nt	nt
COCCNC(=O)c1ccccc1NC(=O)C(C)N(c1ccc(OC)cc1)S(C)(=O)=O (centres undefined)	0	6.7*	-3	-10	0	-8
O=C(c1ccccc1F)N1CCN(C2CCCCC2)CC1	0	3	0	36	nt	nt
CCCCN1C(=O)C(O)=C(C(C)=O)C1c1ccc(OC)cc1OC (centres undefined)	0	5.2*	-1	10	1	12
CCOc1ccc(C(=O)NC(=S)Nc2cccnc2)cc1Cl	0	7.1*	-1	-12	1	16
COc1ccc(/C=C2/SC(=S)N(CCC(=O)NCCCN3CCOCC3)C2=O)cc1	0	-1	2	3	nt	nt
O=C(Nc1ccccc1F)c1cccc(O)c1	0	-4	13	7	nt	nt
FC(F)Oc1ccccc1/C=N/Nc1ccccn1	0	-1	-24	12	nt	nt
COc1ccc(C(=O)Cn2c(CN3CCCCC3)nc3ccccc3c2=O)cc1	0	6.1*	-10	-2	0	-7
O=C1CC(c2ccc(Cl)cc2)CC2=C1C(c1cc3c(cc1Br)OCO3)Nc1ccccc1N2 (centres undefined)	0	9.0*	3	3	-1	-3
O=C(/C=C/c1ccccc1)N1CCN(C2=NN=C(c3ccccc3)CS2)CC1	0	6.2*	-21	1	-1	-5
CC(C)N(CCCNC(=O)Cn1ncc2c3ccccc3n(C)c2c1=O)Cc1ccccc1	0	1	1	-6	nt	nt
Cc1ccc(C(=O)N/N=C\C(Br)=C\c2ccccc2)cn1	0	5.8*	-19	-4	0	-1
Cc1c(NC(=O)c2cccs2)cccc1C(=O)NN1C(=O)c2ccccc2C1=O	0	1	1	16	nt	nt
Cc1ccc(C(=O)/C=C\Nc2ccccc2[N+](=O)[O-])cc1	0	-1	-53	7	nt	nt
CC1(C)CC(=O)C2=C(C1)OC1=C(C(=O)CC(C)(C)C1)C2C=C(Cl)Cl	1	6.6*	-9	8	0	-10
C/C(=N/NC(=O)COc1cccc(Cl)c1)c1cccc([N+](=O)[O-])c1	0	6.6*	-2	-12	0	2
COc1ccc(S(=O)(=O)N(CC(=O)NCc2cccnc2)C2CCCCC2)cc1OC	0	5.2*	5	2	0	2

Source: PubChem (The Scripps Research Institute Molecular Screening Center)
